# Screening results from PubChem.
# Sampled rows, rich in hits. Any-hit rate of the full collection: about 3.5%.
# MITF inh – human MITF inhibition, primary screen. O75030. AlphaScreen MITF homodimerization, bead proximity signal. inhibition, % at 2.6 µM. 650,000 tested, 0.91% active. AID 1259374; in the data active = inhibition above about 50%;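 also: 0% = vehicle wells with protein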
# TEAD-YAP block – TEAD-YAP interaction inhibition; HEK-TIYL cells, TEAD-Gal4/YAP UAS-luciferase luminescence; inhibition, % at 9.12 µM; 640,000 tested, 1.4% active; AID 1259422; in the data active = inhibition above about 32%;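 also: 0% = median of test compound wells and 100% = reference inhibitor wells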
# GPR151 ag – human GPR151 activation; PathHunter beta-arrestin GPR151 cells, luminescence; 650,000 tested, 1% active; activation, % at 11.2 µM; Q8TDV0; in the data active = activation above about 4.9%;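 also: 0% = median of compound wells and 100% = cells with positive control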
# FBW7 act – activators of human E3 ligase FBW7. Q969H0. AlphaScreen FBW7–phospho-cyclin E peptide binding, activator screen. normalized activity (activation), % at 26.1 µM. 650,000 tested, 0.13% active; in the data active = normalized activity above about 1.9%;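 also: purified mutant Fbw7 with reduced substrate affinity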
# Target sequence (Q969H0 whole entry, looked up): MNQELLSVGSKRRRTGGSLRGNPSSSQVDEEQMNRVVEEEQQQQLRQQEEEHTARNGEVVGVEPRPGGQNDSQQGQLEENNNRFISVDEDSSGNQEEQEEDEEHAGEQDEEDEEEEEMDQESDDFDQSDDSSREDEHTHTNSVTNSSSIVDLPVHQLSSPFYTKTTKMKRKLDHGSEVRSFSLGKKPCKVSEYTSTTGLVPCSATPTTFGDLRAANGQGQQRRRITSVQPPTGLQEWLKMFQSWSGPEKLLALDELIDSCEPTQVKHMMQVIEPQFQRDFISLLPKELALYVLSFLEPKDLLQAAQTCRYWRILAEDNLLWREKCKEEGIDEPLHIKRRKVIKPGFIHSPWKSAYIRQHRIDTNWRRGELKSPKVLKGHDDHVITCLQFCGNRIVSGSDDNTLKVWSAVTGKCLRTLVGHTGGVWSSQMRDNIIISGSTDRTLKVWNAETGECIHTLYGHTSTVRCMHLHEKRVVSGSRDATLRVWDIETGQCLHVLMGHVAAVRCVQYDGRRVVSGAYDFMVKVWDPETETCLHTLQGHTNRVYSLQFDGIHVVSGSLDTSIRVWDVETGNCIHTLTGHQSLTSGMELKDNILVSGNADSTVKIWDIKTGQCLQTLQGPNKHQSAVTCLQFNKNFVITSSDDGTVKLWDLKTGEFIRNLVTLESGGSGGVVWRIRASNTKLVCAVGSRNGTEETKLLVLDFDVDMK
# GPR151 conf act – human GPR151 activation, confirmation screen | shares compounds with GPR151 ag | GPR151 PathHunter beta-arrestin cells, luminescence, 90 min; % of EA-reagent control over plate median | activation, % at 11.2 µM | 6,700 tested, under 10 active | AID 1508609;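 active = mean percent activation across replicates above the confirmation screen cutoff of 4.91%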
# GPR119 counter – GPR119 activation, counter-screen for GPR151 activators | shares compounds with GPR151 ag | 6,700 tested, 0.3% active | AID 1508611 | GPR119 PathHunter beta-arrestin cells, luminescence, 90 min; 0 = compound-well median, 100 = enzyme-acceptor control | activation, % at 11.2 µM;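 active = mean percent activation in the counterscreen above 29.09%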;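 also: counterscreen on off-target GPR119 to flag nonselective hits from the GPR151 activator screen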
# Numbers without * were called inactive; . = no result given.
SMILES,MITF inh,TEAD-YAP block,GPR151 ag,FBW7 act,GPR151 conf act,GPR119 counter
COc1ccc(C2CC(=O)C3=C(C2)NC(C)=C(C(=O)OC2CCCCC2)C3c2ccc([N+](=O)[O-])cc2)cc1OC (stereo not drawn),14,7,1,0,.,.
CCCc1cc(N2CCN(CCOc3ccc(C)cc3)CC2)n2c(nc3ccccc32)c1C#N,-6,-3,-1,0,.,.
C[C@H](CN)Oc1ncccc1C(=O)Nc1ccc2[nH]ncc2c1,-9,1,5.7*,0,-1,4
CC(C)(C)NC(=O)Cn1cc(S(=O)(=O)Cc2ccccc2)c2ccccc21,1,-11,8.3*,0,0,-3
CN(C)C(=O)c1ccc(N2CCC(NCC3(N4CCOCC4)CCCCCC3)CC2)cc1,5,8,0,0,.,.
COc1ccc(-c2noc(CCC(=O)Nc3ccc(C)c(C)c3)n2)cc1,8,-2,5.2*,0,2,7
Cc1ccccc1C(=O)N1CCN(c2ccc(-c3cccs3)nn2)CC1,10,-43,0,0,.,.
CCN(c1ccccc1)S(=O)(=O)c1ccc2c(c1)oc(=O)n2C,-10,7,0,0,.,.
CCOc1ccc(N2CC(NC(=O)Nc3ccc(Br)cc3F)CC2=O)cc1 (stereo not drawn),-2,-7,1,0,.,.
CCCOc1ccc(NC(=O)CC2C(=O)N(c3ccc(Cl)cc3)C(=S)N2Cc2ccncc2)cc1 (stereo not drawn),4,1,6.3*,0,2,-6
C=CCNC(=O)NC(=O)COC(=O)CC(NC(N)=O)c1ccc(Cl)cc1 (stereo not drawn),-3,2,4.9*,0,1,4
CC(=O)Nc1ccc(S(=O)(=O)N(C)Cc2ccccc2)cc1,-11,0,1,0,.,.
O=C(O)c1ccc(NS(=O)(=O)c2cc(C(=O)O)ccc2Br)cc1,-8,-2,5.6*,0,0,-4
COc1ccccc1NS(=O)(=O)c1ccc(SC)cc1,4,2,6.3*,0,-1,0
CN1C(=O)c2cccc(NC(=O)c3ccc4ccccc4c3)c2C1=O,3,0,7.6*,0,1,4
COc1ccc(C2CC(=O)c3c([nH]c(C(=O)OCCOC(C)C)c3C)C2)cc1 (stereo not drawn),10,3,1,0,.,.
N#C/C(=C(/O)COc1ccccc1)c1nnc2n1CCCCC2,-5,2,-1,0,.,.
O=C(Nc1ccc(S(=O)(=O)Nc2nccs2)cc1)c1ccc([N+](=O)[O-])cc1Cl,8,-2,5.2*,0,0,-2
CC(=O)c1ccc(Nc2nc3ccccc3n3c(C)nnc23)cc1,3,12,7.3*,0,1,0
O=C(NCCc1ccc(O)cc1)c1csc(-c2cccs2)n1,36,-3,6.4*,0,0,5
O=C(CCCn1c(=S)[nH]c2cc3c(cc2c1=O)OCO3)NCc1cccc(Cl)c1,6,5,5.3*,0,0,9
COc1cc(-c2nc(C(N)=O)c3[nH]c(=O)n(-c4ccc(C)cc4)c3n2)cc(OC)c1OC,-11,6,1,0,.,.
Fc1ccc(CNc2ccc3ncc(-c4ccc5c(c4)OCO5)n3n2)cc1,12,23,8.4*,0,0,4
O=C(CN1C(=O)C2(SCC(=O)N2c2ccc(F)c(F)c2)c2ccccc21)NCCc1ccccc1 (stereo not drawn),7,-1,5.4*,0,0,-7
COCCCNC(=O)Cn1c(=O)n(Cc2ccccc2)c(=O)c2c3c(sc21)CCC3,8,15,1,0,.,.
SMILES,MITF inh,TEAD-YAP block,GPR151 ag,FBW7 act,GPR151 conf act,GPR119 counter
O=C(NC(NC(=O)c1ccccc1F)c1ccc2c(c1)OCO2)c1ccccc1F,-3,1,11*,0,1,0
COc1ccc(CNCC2CCCO2)c(OC)c1OC (stereo not drawn),6,5,5.9*,0,0,7
CCOC(=O)C1=C(C)NC(SCC(N)=O)=C(C#N)C1c1cccs1 (stereo not drawn),5,5,0,0,.,.
CCOc1ccc(-c2csc(/C(C#N)=C/c3ccccc3OCC)n2)cc1,7,-6,6.2*,0,5,13
Cc1ccsc1CCNC(=O)CCS(=O)(=O)c1ccc2c(c1)OCC(=O)N2,3,-3,3,0,.,.
CCCc1nnc(SCC(=O)N2CCN(c3ccccc3OC)CC2)n1C,0,5,0,0,.,.
CCN1CCc2c(sc(NC(=O)c3ccc(S(=O)(=O)N4CCCC(C)C4)cc3)c2C(=O)OC)C1 (stereo not drawn),8,2,5.3*,0,2,15
COc1c(O)ccc(/C=c2\sc3nc4ccccc4n3c2=O)c1[N+](=O)[O-],0,-39,3,0,.,.
O=C(Nc1nc2ccc(-c3cn[nH]c3)cc2s1)c1ccccc1,8,14,-1,0,.,.
COC(=O)c1ccc(C(=O)Nc2nnc(-c3ccc4c(c3)CCCC4)o2)cc1,-8,-8,6.0*,0,0,0
Cc1cc(-c2cncnc2C2CCCN(C(=O)c3sc(C)nc3C)C2)on1 (stereo not drawn),12,-6,0,0,.,.
COc1ccc(N2CCN(C3CC(=O)N(c4ccc(C(=O)O)cc4)C3=O)CC2)cc1 (stereo not drawn),13,5,6.0*,0,0,4
O=C(NNc1ccccn1)Nc1ccc(Cl)cc1,-3,-8,6.5*,0,0,0
COc1ccc(Br)cc1CN1CCCCC1,-2,5,1,0,.,.
N#CCCN1CCN(c2ccc(F)cc2[N+](=O)[O-])CC1,13,9,5.3*,0,3,-11
Cc1cnc(-c2csc3ccccc23)nc1Nc1ccc(N2CCOCC2)cc1,14,-14,5.0*,1,-1,-9
Cc1ccc(-n2ncc3c(NCc4cccnc4)ncnc32)c(C)c1,6,2,8.5*,0,-1,-3
Cc1cccc(N2C(=O)CSC2c2ccccc2F)c1 (stereo not drawn),7,0,1,0,.,.
O=S(=O)(NCc1cccnc1)c1cccc(Cl)c1Cl,6,-12,4,0,.,.
O=C(N/N=C/c1cccnc1)c1ccccc1OCc1ccccc1,-2,-1,0,0,.,.
COc1ccc(NC(=O)CN(C)S(=O)(=O)c2ccc(Cl)cc2)cc1Cl,0,6,10*,0,0,-6
COc1ccccc1C(CC(=O)Nc1nccs1)c1ccc2c(c1)OCO2 (stereo not drawn),0,-5,6.6*,0,0,13
O=[N+]([O-])c1cc(Cl)cc(C=Nc2ccc(I)cn2)c1O,-13,-9,-1,0,.,.
COc1ccc(C(=O)NC2CC2)cc1OC1CCN(C2Cc3ccccc3C2)CC1,4,-23,11*,0,0,-1
CCOC(=O)COc1cc(C)c2c(C)cc(=O)oc2c1,17,14,0,1,.,.
C/C(=C(/C#N)Sc1ccccc1[N+](=O)[O-])N1CCCC1,-3,3,-1,0,.,.
Cc1ccc(C2(c3ccc(C)cc3)C(=O)N(C)N(C)c3ccccc32)cc1,7,8,1,0,.,.
